# Test results taken from PubChem BioAssay AID598 (SRMLSC, 2007).
# The whole screen tested about 85,000 compounds, of which about 5,100 (6%) were called active. Many of the other results were omitted from the sample, so actives are more common in it than they were. Values without a mark were called inactive.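 How the source made its calls: active means viability at or below 40%; inactive means viability above 40%.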
# Test: H69AR cell viability reduction – human, 86K library, primary screen (AID 598);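 further: multidrug resistant small cell line overexpressing MRP-1 efflux transporter; 100% = mean luminescence of untreated control wells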
# Settings: H69AR lung tumor viability, ATP luminescence, 72 h; at 10 µM; hits give low values
row,Structure (SMILES),viability
1,Nc1nonc1-c1nc2ccccc2n1CCC(=O)O,109%
2,COc1cc2c(cc1OC)C(C(=O)NCc1ccco1)C1c3ccccc3CCN1C2=O (stereo not drawn),92.7%
3,Cc1ccc(NC(=O)CCN2CCc3ccccc3C2)cc1,79.4%
4,O=C(CC1(O)C(=O)N(CN2CCOCC2)c2ccccc21)c1ccccc1 (stereo not drawn),79.9%
5,CCN(CC)CCn1c(=S)[nH]c2ncccc2c1=O,101%
6,Cc1ccc(C)c(N(CC(=O)NCc2ccco2)C(=O)CCC(=O)Nc2ccccn2)c1,98.1%
7,Cc1ccc(NS(=O)(=O)c2c(C)[nH]c(=O)[nH]c2=O)cc1C,112%
8,CC(=NCc1ccco1)c1c(C(F)(F)F)[nH]n(-c2nc3ccccc3s2)c1=O,63.2%
9,O=C(NC1=NCCS1)c1ccc(Cl)s1,93.3%
10,Cc1ccc(OC(=O)c2ccccc2C(=O)OCC(F)(F)C(F)F)cc1,99.1%
11,CCn1cc(C(=O)NC2CCCCCC2)c(=O)c2cc(S(=O)(=O)N3CCCCC3)ccc21,30.1% (active)
12,Cc1ccc(-c2noc(CSc3nnc(-c4cccs4)n3C)n2)cc1,98.8%
13,CCN(CC)CCNC(=O)CCCCCn1c(=O)[nH]c2cc(C(=O)OC)ccc2c1=O,102%
14,Cc1ccc(S(=O)(=O)N(C)C2(C)CCS(=O)(=O)C2)cc1 (stereo not drawn),109%
15,Clc1ccc(Nc2nc(-c3cccs3)cs2)nc1,31.8% (active)
16,COc1ccc(-c2nc3ccccc3n2CCC(C)C)cc1OC,28.8% (active)
17,CN(C)S(=O)(=O)c1ccc(NC(=O)COC(=O)c2n[nH]c3ccccc23)cc1,78.6%
18,O=C(NC1CCC(O)CC1)c1ccc(S(=O)(=O)NCc2ccco2)cc1 (stereo not drawn),96.7%
19,Cc1cc(C)n(-c2cc(Oc3ccccc3)ncn2)n1,100%
20,CC(C)c1ccc(OCC(O)Cn2cnc3ccccc32)cc1 (stereo not drawn),82.6%
21,C=CCn1c(SCC(=O)/C(C#N)=C(\C)N)nc2sc(C)c(C)c2c1=O,6.3% (active)

row,Structure (SMILES),viability
1,C/C(=N\NS(=O)(=O)c1ccc(Br)cc1)c1cccs1,110%
2,COC(=O)c1oc2ccc(Br)cc2c1NC(C)=O,95%
3,N#CCSc1nc2c(c(=O)n1Cc1ccccc1)C1(CCCC1)Cc1ccccc1-2,80.7%
4,CCOC(=O)N1CCN(CC(=O)Nc2cc(C)nn2-c2nc3ccccc3s2)CC1,4.45% (active)
5,Cn1c(Cn2nnc3ccccc32)nnc1SCC(=O)c1ccccc1F,79.3%
6,Cc1cc(C)nc(-n2nc(C)cc2NC(=O)c2ccc(Br)o2)n1,36.5% (active)
7,CCn1c(SCC(=O)NCC2CCCO2)nc2cc(S(=O)(=O)N3CCCCC3)ccc21 (stereo not drawn),96.9%
8,O=C(CCCn1c(SCC(=O)c2ccc(F)cc2)nc2ccccc2c1=O)NCc1ccco1,58.2%
9,O=C(COc1ccc2ccccc2c1)N1CCN(C(=O)c2cccs2)CC1,74%
10,Brc1ccc(-c2nnc(-c3ccccc3)o2)o1,90%
11,CCNCCC(=O)N1c2ccccc2Sc2ccc(NC(=O)OCC)cc21,78.6%
12,CCN(CC)S(=O)(=O)c1cccc(C(=O)Nc2ccccc2)c1,38.5% (active)
13,CC(C)(C)N1CC(c2nc3ccccc3n2Cc2ccc(F)cc2)CC1=O (stereo not drawn),79.4%
14,c1ccc(-n2nc3ccccc3n2)cc1,96%
15,COc1ccc(C)cc1S(=O)(=O)NCCc1ccccc1,96%
16,O=C(Nc1ccc2oc(-c3ccc4ccccc4c3)nc2c1)c1cccs1,2.65% (active)
17,CC(C)c1cc(C(=O)O)n[nH]1,102%
18,O=C(NCc1ccccc1)C1CCCN(S(=O)(=O)c2cccs2)C1 (stereo not drawn),95.6%
19,CS(=O)(=O)N(CC(O)Cn1c2ccccc2c2ccccc21)c1cccc2ccccc12 (stereo not drawn),1.71% (active)
20,COC(=O)c1ccc(/C=N\n2c(C)nnc2C)cc1,99.6%
21,Fc1ccccc1/C=C1\CCCC2=C1Nc1ncnn1C2c1ccccc1F (stereo not drawn),1.53% (active)

row,Structure (SMILES),viability
1,Cc1cc(-n2nc(C)cc2C)n2nc(C)c(-c3ccccc3)c2n1,68.4%
2,COc1ccccc1NC(=O)C1CCCN(c2cc(C)nc3ncnn23)C1 (stereo not drawn),85.4%
3,CCN1CCN(c2ncnc3c2oc2nc(C)c4c(c23)CC(C)(C)OC4)CC1,81.8%
4,CCN1C(=O)C(CC(=O)Nc2cc(C)ccc2C)SC1=Nc1ccc(S(N)(=O)=O)cc1 (stereo not drawn),97.3%
5,CCOC(=O)CN1C(=O)C(O)(CC(=O)c2ccccn2)c2ccccc21 (stereo not drawn),46.4%
6,c1ccc2c(c1)C(=NC1CCCCC1)NC2=NC1CCCCC1,15.9% (active)
7,Cc1nc2ccccc2c(=O)n1CCCn1ccnc1,99%
8,Cc1noc(COc2ccccc2OCc2onc(C)c2Cl)c1Cl,93.3%
9,COc1ccccc1NC1=NC(c2ccc(Cl)cc2)N=C(N)N1 (stereo not drawn),19.5% (active)
10,COc1c(F)c(F)c(C(=O)O)c(Nc2ccccc2C)c1F,98.5%
11,COCCOC(=O)C1=C(C)N=c2s/c(=C\c3cccs3)c(=O)n2C1c1cccs1 (stereo not drawn),80.7%
12,Cn1c(NN)nc2sc3c(c2c1=O)CCC3,96.5%
13,Cc1nn(C)cc1CNC(=O)Nc1ccc(Cl)cc1,90.8%
14,COC(=O)c1cccc(N(C(=O)c2ccco2)C(C(=O)NC2CCCC2)c2ccco2)c1 (stereo not drawn),32.4% (active)
15,CCOc1cc(C(=O)Nc2c(C)ccc3nsnc23)cc(OCC)c1OCC,78.3%
16,CCOc1ccccc1Nc1nnc(SCC(=O)Nc2cc(C)on2)s1,71.1%
17,COC(=O)Nc1ccc(S(=O)(=O)N2CCN(CCN3C(=O)C4C5C=CC(C5)C4C3=O)CC2)cc1 (stereo not drawn),79.9%
18,O=C(CN1CCN(C(=O)c2ccco2)CC1)Nc1ccc2c(c1)OCO2,110%
19,COc1ccccc1N1CCN(Cc2nnnn2CCc2ccccc2)CC1,102%
20,CCOC(=O)c1cnc(SCC(=O)NCc2ccco2)nc1N,91.3%
21,O=C(NCCSCc1ccccc1)c1ccc(Cl)c(S(=O)(=O)N2CCOCC2)c1,72.6%
